The full list was thinned out, with hits kept by preference.
ClpP mod: qHTS Assay for Activators of ClpP; ATP-dependent Clp protease proteolytic subunit (Bacillus subtilis (strain 168)), P80244; purified B. subtilis ClpP, FRET peptide cleavage, 20 min; Potency, µM (titrated, usually from 57.5 µM), for inactives: at the top dose activity change, negative = active; 340,000 tested, 1.9% active; AID 651965, 2013; active = well fitted falling curve with a large enough effect; inconclusive = small, poorly fitted or top-dose-only effect; inactive = no such curve, though single readings can be large or run the other way; also: the source files actives as falling curves though it sought activators and does not explain the sign; nearly all actives have a fitted effect of over 65% in size
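ClpP 10 microg/mL final, pH 8 Tris/KCl buffer with BSA, glycerol, Tween-20; compound pinned in; FRET-FV substrate; RT 20 min; Ex320/Em430; ΔFRET vs ADEP 5.8 microM, DMSO, no enzyme.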
Eya2 phos inh: Eya2 (human) phosphatase inhibition; O00167; recombinant Eya2, OMFP fluorescence dephosphorylation (OMFP is methylfluorescein phosphate); Potency, µM (series often up to 76.9 µM), without a hit: at the top dose activity, negative = inhibition, hits mostly inhibitors; 330,000 tested, 0.006% active; AID 488837; also: % is scaled to controls: 0 for no effect and ±100 for the full control effect
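Eya2 (0.2 uM) preincubated 10 min at ambient with compound, then OMFP substrate added at 50 uM; 10 min reaction in 50 mM HEPES pH 7.5, 50 mM NaCl, 5 uM MgCl2, 0.05% BSA, 1 mM DTT. Fluorescence read at Ex 485/Em 525 nm.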
USP2a inh: USP2a (human) protease inhibition | Potency, µM (top dose mostly 38.3 µM), inactives show at the top dose activity change, negative = inhibition, most hits filed as inhibitors | AID 463254 | O75604 | USP2 core, Ub-CHOP2 coupled fluorogenic reporter, 485/531 | 330,000 tested, 0.01% active;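 also: plate controls were DMSO wells for no effect and full inhibition by NEM control for full effect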
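Cell-free coupled assay: 10nM USP2 core preincubated 30min RT with compound in Tris-HCl pH 8.0/CaCl2/CHAPS buffer, then 25nM Ub-CHOP2 and 25nM reporter substrate; fluorescence (Ex 485/Em 531) read after 60min RT, normalized to NEM inhibition, concentration-response curves fitted.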
GALK inh: blocks human galactokinase activity; P51570; Purified GALK, Kinase-Glo residual ATP luminescence; 270,000 tested, 0.007% active; Potency, µM (doses to about 57.5 µM), without a hit: at the highest dose activity change, negative = inhibition, hits mostly inhibitors; also: % is scaled to controls: 0 for no effect and ±100 for the full control effect
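Compounds were pin-transferred into ATP buffer (35 uM final), then GALK plus galactose (5 nM, 100 uM final) was added. After 1 h at room temperature, Kinase-Glo Plus was added and luminescence read after 10 min.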
* marks the source's active call; other numbers are inactive results; ? = inconclusive; . = not tested or not shown. Unless noted, calls follow the shape of the dose curve; as a rule, active = well fitted inhibition curve with a large enough effect; inconclusive = small, poorly fitted or top-dose-only effect, or effect the other way; inactive = flat fitted curve, though single readings scatter. Potency is read from the fitted curve at half-maximal effect.

SMILES	ClpP mod	Eya2 phos inh	USP2a inh	GALK inh
C=CCn1c(C)c(C(C)=O)c(N2CCCC2)nc1=S	1%	3%	1%	2%
CC(=O)Nc1cccc(/C(C)=N/NC(N)=S)c1	.	0%	1%	0%
Cc1nc(NC(=O)c2cccc(-c3cc4ccccc4oc3=O)c2)ccc1Br	-5%	-4%	-1%	0%
C=CCNC(=O)/C(C#N)=C/c1ccc(SC)cc1	25µM*	22%	4%	1%
CCOC(=O)CNC(=O)Nc1ccccc1C(=O)OC	28µM*	32%	-1%	3%
CCOC(=O)c1[nH]c2cc(OC)c(OC)cc2c1NC(=O)CN1CCN(C)CC1	.	-7%	-2%	-3%
CCN1CCN(c2nnc(-c3ccccc3)c3ccccc23)CC1	3%	1%	-3%	1%
COc1cccc(NC(=O)CN(C)C(C)C(=O)Nc2cc([N+](=O)[O-])ccc2Cl)c1 (stereo not given)	32µM*	-18%	-2%	1%
C=C(Cl)COc1ccc2c(CC)cc(=O)oc2c1	25µM*	1%	3%	-1%
C=C1CC(C(=O)N/N=C/c2ccc(O)cc2)C1	11µM*	1%	6%	.
CC1=C(C#N)C(c2cccnc2)C2=C(CC(C)(C)CC2=O)N1 (stereo not given)	14µM*	1%	0%	5%
Cc1nc(SCc2ccccc2)c2oc3ccccc3c2n1	.	0%	-4%	-2%
C=C(C)COc1ccc(-c2nc(N)ncc2Oc2ccc(OC)cc2)c(O)c1	25µM*	-7%	-1%	1%
Cc1ccc(NC2CCCN(C(=O)c3ccc4nccnc4c3)C2)cc1C (stereo not given)	16µM*	-2%	4%	7%
CCn1cc(S(=O)(=O)c2ccc(C)cc2C)c(=O)c2cc(F)c(N3CCCC3)cc21	32µM*	.	.	.
O=C(Nc1cccc(S(=O)(=O)N2CCCCC2)c1)c1ccccc1NS(=O)(=O)c1ccc(F)cc1	32µM*	-9%	-18%	-1%
CCn1nc(C(=O)Nc2ccc3nc(C)sc3c2)c2ccccc2c1=O	20µM*	-5%	-2%	0%
CCOC(=O)c1sc2nc(C)nc(NCc3ccc(F)cc3)c2c1C	.	-3%	-1%	13%
CC1=C(C#N)C(c2ccc(O)cc2)C2=C(CC(C)(C)CC2=O)N1 (stereo not given)	-28%	-1%	4%	-2%
Nc1cc(C(=O)c2ccccc2)ccc1N1CCOCC1	-1%	2%	1%	0%
Cc1ccccc1NC(=O)Cc1c(O)c2ccccc2[nH]c1=O	16µM*	2%	1%	-4%
NC(=O)c1c(C(F)(F)F)cc(-c2ccccc2)nc1NCCO	22µM*	-5%	1%	-1%
CCc1ccc(OCC(=O)N(C)C2CCS(=O)(=O)C2)cc1 (stereo not given)	1%	-5%	0%	0%
COc1ccc(NC(=O)c2cc(-c3ccc(OC)c(OC)c3)on2)cc1OC	22µM*	8%	3%	1%
c1nc2sc3c(c2c2nnnn12)CCC3	14µM*	-15%	2%	4%
SMILES	ClpP mod	Eya2 phos inh	USP2a inh	GALK inh
COc1ccc(-c2nc3ccccc3o2)cc1NC(=O)c1ccc(Br)o1	22µM*	3%	-2%	2%
COc1ccc(-c2nc(C)c(CCNC(=O)C(=O)Nc3c(C)cccc3C)s2)cc1OC	4%	.	.	.
Cn1nnnc1SCC(=O)N1CCc2ccccc21	-2%	-3%	0%	5%
Cc1ccc(S(=O)(=O)NC2(C(=O)O)CCCCC2)cc1	0%	10%	10%	0%
O=C1c2ccccc2NC(c2ccncc2)N1c1ccccn1 (stereo not given)	28µM*	5%	1%	-2%
CCCCCC(=O)N1C[C@@H](O)[C@H](n2cc(C3CC3)nn2)C[C@@H]1c1ccccc1	1%	.	.	.
CCOc1ccc(S(=O)(=O)NCc2ccc(C)cc2)c2cccnc12	32µM*	1%	-2%	.
CCOC(=O)C(C(=O)Nc1ccccn1)C1CCCCC1 (stereo not given)	28µM*	12%	1%	2%
O=C(O)CCc1ccc(-c2cccs2)n1CC1CCCO1 (stereo not given)	25µM*	20%	1%	0%
Cc1ccc(C(=O)c2oc3ccccc3c2NC(=O)Cc2coc3c(C)c(C)ccc23)cc1	-2%	.	.	.
Nc1ncnc2c1ncn2[C@@H]1O[C@H](C(=O)NS(=O)(=O)c2cccs2)[C@@H](O)[C@H]1O	-1%	.	.	.
CCOC(=O)Cn1c(=O)oc2cc(S(=O)(=O)NCCC(C)C)ccc21	-4%	11%	0%	3%
O=C(COc1ccc2c(c1)C(=O)CC1(CCCCC1)O2)NCc1ccccc1	-17%	10%	3%	-4%
N#Cc1c(Cn2cncn2)nc(=O)n(-c2ccc(Cl)cc2)c1N	.	-19%	1%	-1%
O=C(CC1C(=O)NCCN1C(=O)c1ccc(Cl)cc1)Nc1ccc(F)cc1 (stereo not given)	32µM*	-1%	0%	-2%
O=CN1CCN(C(=O)Cc2ccc([N+](=O)[O-])cc2)CC1	25µM*	3%	1%	0%
Cc1cccc(-c2nc3scc(CCNS(=O)(=O)c4c(C)noc4C)n3n2)c1	0%	.	.	.
O=C(NNC(=O)C1CC1c1ccccc1)Nc1ccccc1 (stereo not given)	28µM*	6%	0%	-1%
CC(C)N1CCC(n2nccc2NC(=O)c2ccc3c(c2)OCO3)CC1	-1%	10%	-1%	2%
O=C(O)CCc1ccc(-c2ccc(F)cc2)n1CC1CCCO1 (stereo not given)	22µM*	-30%	0%	1%
N=c1c(C(=O)NCc2ccco2)cc2c(=O)n3ccccc3nc2n1Cc1ccc(Cl)cc1	?	3%	2%	-1%
O=C1CC2(CCN(C(=O)COc3ccccc3)CC2)Oc2ccccc21	.	8%	1%	.
Cc1onc(-c2ccccc2)c1C(=O)n1nnc2ccccc21	28µM*	-4%	0%	1%
Cc1ccc(Nc2nc(-c3ccc(S(=O)(=O)N4CCCC4)cc3)cs2)cc1C	?	6%	1%	0%

Bioassay records (PubChem BioAssay)
